Rows were chosen to be rich in hits. Some 0.87% of all compounds tested hit in one or more screens of this group.
BLM inh: inhibitors of human Bloom syndrome helicase BLM; P54132; AID 2528; recombinant BLM DNA unwinding, fluorescence dequenching; Potency, µM (series often up to 56.1 µM), for the others: top-dose activity change, negative = inhibition, actives largely listed as inhibitors; 350,000 compounds, 0.2% hits;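 further: plate controls were vehicle for no effect and no enzyme for full effect; nearly all actives have a fitted effect of over 35% in size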
TDP1 inh: blocks human tyrosyl-DNA phosphodiesterase 1; Q9NUW8; recombinant TDP1, AlphaScreen DNA substrate cleavage; Potency, µM (titrated, usually from 130 µM), inactives show at the highest dose activity change, negative = inhibition, most hits filed as inhibitors; 350,000 compounds, 0.28% hits; AID 485290; further: nearly all actives have a fitted effect of over 40% in size
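Recombinant human Tdp1 (E. coli-expressed, 1 nM final) preincubated with compounds 15 min at room temperature, then 5'-biotin/3'-phosphotyrosine-FITC DNA substrate (15 nM final) added for 5 min. AlphaScreen beads (10 ug/ml final) added 10 min; cleavage lowers signal.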
RECQ1 inh-1: RECQ1 (human) helicase inhibition; P46063; RECQ1 DNA unwinding, red fluorescence kinetic read; Potency, µM (titrated, usually from 57.3 µM), without a hit: at the highest dose activity, negative = inhibition, actives largely listed as inhibitors; 240,000 compounds, 0.54% hits;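 further: plate controls were vehicle for no effect and no enzyme for full effect; nearly all actives have a fitted effect of over 30% in size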
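50 nM RECQ1T1 preincubated 15 min with compound in Tris pH 8.0 buffer with MgCl2, DTT, Tween-20 and 2.5 ug/ml poly(dI-dC); started with 200 nM TAMRA/BHQ-2 forked duplex and 2 mM ATP. Unwinding read as fluorescence (525/598 nm), two reads 2 h apart.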
KAT2A inh: blocks human GCN5L2 histone acetyltransferase. Potency, µM (highest dose often 58.9 µM), inactives show at the highest dose activity change, negative = inhibition, most hits filed as inhibitors. 390,000 compounds, 0.21% hits. GCN5L2 HAT assay, ThioGlo1 CoA-SH fluorescence. Q92830
Target sequence (Q92830 whole entry, looked up): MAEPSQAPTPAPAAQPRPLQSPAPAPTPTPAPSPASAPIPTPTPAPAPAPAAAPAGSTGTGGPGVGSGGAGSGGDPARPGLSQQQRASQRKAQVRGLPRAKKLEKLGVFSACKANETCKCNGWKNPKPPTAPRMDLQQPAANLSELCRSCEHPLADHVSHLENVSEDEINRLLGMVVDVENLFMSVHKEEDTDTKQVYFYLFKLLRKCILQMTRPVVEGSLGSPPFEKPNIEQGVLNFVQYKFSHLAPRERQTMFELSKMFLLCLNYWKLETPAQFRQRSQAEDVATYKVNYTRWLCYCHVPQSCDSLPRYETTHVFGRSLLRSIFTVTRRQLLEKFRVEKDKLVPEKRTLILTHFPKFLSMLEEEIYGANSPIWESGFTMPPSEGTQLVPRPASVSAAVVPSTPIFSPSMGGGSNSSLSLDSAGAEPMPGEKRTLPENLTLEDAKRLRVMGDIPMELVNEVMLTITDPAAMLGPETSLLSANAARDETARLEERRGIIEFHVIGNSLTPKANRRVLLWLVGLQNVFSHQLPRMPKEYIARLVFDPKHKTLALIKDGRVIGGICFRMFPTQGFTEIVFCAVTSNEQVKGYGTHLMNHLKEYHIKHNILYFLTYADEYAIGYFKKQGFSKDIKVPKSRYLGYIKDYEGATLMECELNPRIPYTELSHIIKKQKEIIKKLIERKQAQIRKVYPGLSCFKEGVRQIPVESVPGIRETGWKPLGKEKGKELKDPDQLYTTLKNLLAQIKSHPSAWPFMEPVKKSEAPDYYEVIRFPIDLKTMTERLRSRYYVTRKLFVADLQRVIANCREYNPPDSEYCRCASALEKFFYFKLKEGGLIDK
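Compounds, pin-transferred from DMSO stocks, meet 20nM GCN5L2 for 15 min before the reaction begins with H3(1-25) peptide (75uM) and acetyl-CoA (70uM). Thiol-reactive ThioGlo1 reports CoA release over 20 min at room temperature.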
RGS4 inh: blocks human RGS4-accelerated GTP hydrolysis; P49798; Transcreener GDP fluorescence polarization, RGS4-accelerated GTP hydrolysis; Potency, µM (doses to about 114 µM), for inactives: at the highest dose activity change, negative = inhibition, most hits filed as inhibitors; 390,000 compounds, 0.039% hits; further: nearly all actives have a fitted effect of over 75% in size
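MLSMR compounds (23 nl, pin-transferred) preincubated 10 min at room temperature with a 500nM (2x) first reagent, then RGS4 at 900nM (2x) plus Transcreener GDP mix added; fluorescence polarization (620/688 nm) read before and after 90 min at 30 °C.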
APE1 inh: inhibitors of human APE1 endonuclease; recombinant APE1, TAMRA/BHQ-2 abasic DNA cleavage fluorescence; P27695; Potency, µM (highest dose often 65.8 µM), for inactives: top-dose activity change, negative = inhibition, usual class: inhibitors; AID 2517; 350,000 compounds, 0.35% hits;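 further: plate controls were vehicle for no effect and reference inhibitor for full effect; nearly all actives have a fitted effect of over 55% in size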
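Enzyme (0.75 nM final) and test compound are incubated 15 min at room temperature before adding 50 nM quenched THF abasic-site duplex. Cleavage dequenches TAMRA, followed at 525/598 nm over three reads one minute apart.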
RECQ1 inh conf: confirmation of human RECQ1 helicase inhibitors. Potency, µM (top dose mostly 229 µM), inactives show at the highest dose activity change, negative = inhibition, actives largely listed as inhibitors. 610 compounds, 28% hits. RECQ1 helicase DNA unwinding, fluorescence. AID 2708. shares compounds with RECQ1 inh-1; further: nearly all actives have a fitted effect of over 45% in size
ADP FP counter: counter-screen for RECQ1 inhibitors: ADP displacement | shares compounds with RECQ1 inh-1 | Potency, µM (doses to about 228 µM), for inactives: at the highest dose activity change, negative = inhibition, hits mostly inhibitors | AID 2711 | 530 compounds, 27% hits | ADP fluorescence polarization displacement counterscreen; further: nearly all actives have a fitted effect of over 45% in size
RECQ1 inh-2: confirmation of human RECQ1 helicase inhibitors. shares compounds with RECQ1 inh-1. recombinant RECQ1 DNA unwinding, red fluorescence. Potency, µM (doses to about 119 µM), without a hit: top-dose activity, negative = inhibition, most hits filed as inhibitors. 1,100 compounds, 15% hits; further: nearly all actives have a fitted effect of over 50% in size
An asterisk follows results filed as active; [ ] = another dose, or the depositor's remark. The call rests on the fitted dose curve; in most records, active means well fitted curve in the direction sought with a large enough effect; inconclusive means small, poorly fitted or top-dose-only effect, or another doubt; inactive means no such curve, though single readings can be large; an effect the other way counts as inactive or inconclusive. Unless noted, on the % scale 0 is the no-effect control and ±100 the full control effect; potency means the concentration at half of the fitted maximal effect.

What do the screens show for `Cc1ccc(NC(=O)c2ccc(OCc3c(C)noc3C)cc2)cc1`?
BLM inh: -1%; TDP1 inh: 3%; RECQ1 inh-1: 10%; KAT2A inh: 0%; APE1 inh: -9%; RECQ1 inh conf: 4%; ADP FP counter: 50µM*

How did COc1cc(C2c3[nH]c4ccccc4c3CC3C(=O)N4C(Cc5c([nH]c6ccccc56)C4c4cc(OC)c(OC)c(OC)c4)C(=O)N32)cc(OC)c1OC (stereo not drawn) do in these assays?
BLM inh: 2%[12.4 µM]; TDP1 inh: 7%[21 µM]; RECQ1 inh-1: inactive[11.5 µM]; APE1 inh: 6%[12.4 µM]

What do the screens show for `N#Cc1c(-c2cccc(C(F)(F)F)c2)no[n+]1[O-]`?
APE1 inh: -8%

How did Cc1ccc(-c2no[n+]([O-])c2C#N)cc1 do in these assays?
APE1 inh: -5%

How did Cc1nn(-c2ccccc2)c(Cl)c1C(=O)NCc1cccs1 do in these assays?
BLM inh: -21%; TDP1 inh: 0%; RECQ1 inh-1: inconclusive; KAT2A inh: 17%; RGS4 inh: -1%; APE1 inh: 0%; RECQ1 inh-2: -22%

Results for Cc1cc2c(s1)c1cnn(Cc3ccc(S(C)(=O)=O)cc3)c(=O)c1n2C ?
TDP1 inh: -1%

Results for O=C(CNC(=O)c1cccc2ccccc12)OC(C(=O)Nc1cc(C(F)(F)F)ccc1Cl)c1ccccc1 (stereo not drawn) ?
TDP1 inh: -3%

Results for CS(=O)(=O)c1ccc2c(c1)sc1nc(=O)c(/C=C3/C=CC(=O)C(O)=C3)c(N)n12 ?
BLM inh: 25µM*; TDP1 inh: -10%; RECQ1 inh-1: 16µM*; KAT2A inh: inconclusive; RGS4 inh: -31%; APE1 inh: 25µM*; RECQ1 inh-2: 7.9µM*

What do the screens show for `COc1ccc(Cn2cccc(NC(=O)Nc3cccc(OC)c3)c2=O)cc1`?
BLM inh: -11%; TDP1 inh: 3%; RECQ1 inh-1: inconclusive; KAT2A inh: -9%; RGS4 inh: -17%; APE1 inh: -1%; RECQ1 inh-2: -17%

How did Cc1nn(Cc2ccc(F)cc2)c(C)c1NC(=O)c1cc(-c2ccco2)on1 do in these assays?
BLM inh: -7%; TDP1 inh: 10%; RECQ1 inh-1: inconclusive; KAT2A inh: 4%; RGS4 inh: 10%; APE1 inh: -23%; RECQ1 inh-2: inconclusive

Results for CCC(=O)Nc1ccc(NC(=S)NC(=O)/C=C/c2ccco2)cc1 ?
BLM inh: -9%; KAT2A inh: -16%; RGS4 inh: -40%; APE1 inh: -37%

How did Nc1c(C(=O)Nc2ccc(F)cc2)sc2nc(-c3ccco3)ccc12 do in these assays?
BLM inh: -14%; TDP1 inh: -7%; RECQ1 inh-1: 22µM*; KAT2A inh: -10%; RGS4 inh: -26%; APE1 inh: inconclusive; RECQ1 inh-2: -16%

How did CCCCc1cc(=O)oc2cc(C)c(CN3CCCC3)c(O)c12 do in these assays?
BLM inh: inconclusive; RECQ1 inh-1: 13µM*; KAT2A inh: inconclusive; RGS4 inh: -49%; APE1 inh: -12%; RECQ1 inh conf: 20µM*; ADP FP counter: 50µM*; RECQ1 inh-2: inconclusive

How did COc1ccc(-n2c(=O)c(-c3cccc(Cl)c3)nc3cncnc32)cc1 do in these assays?
BLM inh: 2%; RECQ1 inh-1: inconclusive; KAT2A inh: -5%; APE1 inh: 16%; RECQ1 inh-2: -3%

Results for COC(=O)C1=CC(C(=O)c2cccs2)=NN(c2ccc(OC)cc2)C1C(=O)OC (stereo not drawn) ?
BLM inh: -12%; TDP1 inh: 11%; RECQ1 inh-1: inconclusive; KAT2A inh: -11%; RGS4 inh: 13%; APE1 inh: -5%; RECQ1 inh-2: 79µM*

What do the screens show for `Cc1cc(C(=O)COC(=O)c2ccco2)c(C)n1Cc1ccco1`?
BLM inh: -13%; TDP1 inh: -14%; RECQ1 inh-1: -14%; KAT2A inh: -6%; RGS4 inh: 21%[56.9 µM]; APE1 inh: inconclusive

What do the screens show for `COc1cccc(NC(=O)CC2S/C(=N\S(=O)(=O)c3ccccc3)N(c3ccccc3)C2=O)c1` (stereo not drawn)?
BLM inh: -5%; TDP1 inh: 6%; RECQ1 inh-1: 40µM*; KAT2A inh: -4%; RGS4 inh: 5%; APE1 inh: 11%; RECQ1 inh-2: -9%

How did COc1ccccc1-c1nnc2n1N=C(c1ccc(O)c(O)c1)CS2 do in these assays?
BLM inh: -15%; TDP1 inh: -12%; RECQ1 inh-1: 32µM*; KAT2A inh: 57%; RGS4 inh: -17%; APE1 inh: inconclusive; RECQ1 inh-2: inconclusive

How did CCc1ccc(OC2=NS(=O)(=O)c3ccccc32)cc1 do in these assays?
BLM inh: -1%; TDP1 inh: 5%; RECQ1 inh-1: inactive; KAT2A inh: -7%; RGS4 inh: 8%; APE1 inh: 28%

Results for COc1cccc(C2c3c(ncn(-c4ccc(-c5ccccc5)cc4)c3=N)Oc3ccc4ccccc4c32)c1 (stereo not drawn) ?
TDP1 inh: 3%

Source: PubChem BioAssay (National Center for Advancing Translational Sciences (NCATS))
